Source: PubChem BioAssay
Compounds with a hit are over-represented: about 6.7% of the library has one in this group of screens.
Pf Dd2 inh = blocks growth of Plasmodium falciparum Dd2 parasites | P. falciparum Dd2 growth, SYBR Green, 72 h; stronger effect = lower value | activity change, % at 10 µM | actives 2.3% (n = 94,000) | AID 1159554; in the data active = activity change below about -80%; inconclusive = no clear call, values can overlap the other calls
T cruzi growth-1 = blocks T. cruzi growth in NIH3T3 culture; AID 624255; T. cruzi beta-gal in NIH3T3, GalScreen luminescence, 90 h; inhibition, % at 8.34 µM; actives 5.9% (n = 77,000);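 active = mean inhibition above about 93%, with at least 55% of replicates each passing it, limit read from the data, passing the limit was not always enough; inconclusive = only one of those two conditions holds; inactive = neither condition holds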
C diff HTS = blocks growth of Clostridium difficile; Clostridium difficile clinical isolate growth, OD600, 24 h; stronger effect = lower value; growth activity, negative = inhibition, % at 16 µg/mL (by protocol); actives 0.25% (n = 86,000); AID 1259249;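 active = mean growth activity at or below -80% and every replicate also at or below -80%; inconclusive = mean at or below -80% but some replicate above -80%; inactive = mean growth activity above -80%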
T cruzi growth-2 = Trypanosoma cruzi proliferation inhibition; actives 72% (n = 5,600); AID 651739; T. cruzi beta-gal in NIH3T3, GalScreen luminescence, 90 h; shares compounds with T cruzi growth-1; inhibition, % at 8.35 µM;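 active = mean replicate inhibition above about 95% and at least 55% of replicates individually reaching it, limit read from the data; inconclusive = only one of the two criteria is met; inactive = neither criterion is met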
T cruzi growth-3 = blocks T. cruzi growth in NIH3T3 host cells; shares compounds with T cruzi growth-1; T. cruzi beta-gal in NIH3T3, GalScreen luminescence, 90 h; inhibition, % at 2.09 µM; actives 21% (n = 5,600); AID 651740;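 active = mean inhibition above about 95%, with at least 55% of replicates also reaching it, limit read from the data; inconclusive = meets just one of the two conditions; inactive = meets neither condition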
3T3 cytotox = NIH/3T3 (mouse) viability loss; shares compounds with T cruzi growth-1; NIH/3T3 viability, CellTiter-Glo ATP luminescence, 90 h; cytotoxicity (signal decrease), % at 8.35 µM; actives 14% (n = 5,600); AID 651742;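 active = mean signal decrease across replicates above about 35% based on untreated-well scatter, with enough replicates individually passing, limit read from the data; inconclusive = no rule stated though some were filed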
3T3 cytotox 2 = NIH/3T3 (mouse) viability loss. shares compounds with T cruzi growth-1. NIH/3T3 viability, CellTiter-Glo ATP luminescence, 90 h. inhibition, % at 24.9 µM. actives 56% (n = 5,600);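 active = mean loss of cell viability signal at or above a set limit, and enough replicates individually reaching it; inconclusive = meets only the mean limit or only the replicate share; inactive = meets neither condition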
Large screens that a line does not name were inactive (follow-up assays come after a bar, where shown).

Cn1cnc(S(=O)(=O)N2CC[C@@H]3[C@H](CO)Nc4ccc(-c5ccccc5)cc4[C@@H]32)c1	T cruzi growth-1 101 | T cruzi growth-2 102 | T cruzi growth-3 inactive | 3T3 cytotox inactive | 3T3 cytotox 2 inactive
CC(C)CC#Cc1ccc2c(c1)O[C@H](CN(C)Cc1cncnc1)[C@@H](C)CN([C@H](C)CO)S2(=O)=O	T cruzi growth-1 103.4 | T cruzi growth-2 inactive | T cruzi growth-3 106.4 | 3T3 cytotox 47.4 | 3T3 cytotox 2 60.6
C[C@H](CO)N1C[C@H](C)[C@@H](CN(C)Cc2cncnc2)Oc2ncc(C#Cc3ccccn3)cc2C1=O	T cruzi growth-1 inconclusive | T cruzi growth-2 102.5 | T cruzi growth-3 inactive | 3T3 cytotox inactive | 3T3 cytotox 2 inactive
CCCC(=O)Nc1ccc2c(c1)C(=O)N(C)C[C@H](OC)[C@@H](C)CN(C(=O)c1cnccn1)[C@H](C)CO2	none
CCCN(C)C[C@H]1OCCCC[C@@H](C)Oc2ccc(NS(=O)(=O)c3ccc(Cl)cc3)cc2C(=O)N([C@H](C)CO)C[C@@H]1C	none
COCC(=O)Nc1ccc2c(c1)[C@H]1C[C@@H](CC(=O)NCc3ccccn3)O[C@H](CO)[C@H]1O2	none
COc1ccccc1-c1ccc([C@@H]2[C@H](C#N)N(C(=O)C3CC3)[C@H]2CO)cc1	T cruzi growth-1 102 | T cruzi growth-2 inactive | T cruzi growth-3 inactive | 3T3 cytotox inactive | 3T3 cytotox 2 47
CCS(=O)(=O)N[C@@H]1C=C[C@H](CC(=O)NCc2ccc(Cl)cc2)O[C@H]1CO	none
C[C@@H]1CN([C@@H](C)CO)S(=O)(=O)c2ccc(-c3cccc(F)c3)cc2O[C@@H]1CN(C)C(=O)c1cccc(F)c1	none
CN(C)C(=O)c1ccc(-c2ccc3c(c2)[C@H]2[C@H](CCN2C(=O)C2CCOCC2)[C@H](CO)N3C)cc1	none
COc1ccc(S(=O)(=O)N(C)C[C@H]2Oc3cc(C#CC4CCCCC4)ccc3S(=O)(=O)N([C@@H](C)CO)C[C@H]2C)cc1	none (no result: C diff HTS)
C[C@@H]1CN([C@@H](C)CO)S(=O)(=O)c2ccc(-c3ccncc3)cc2O[C@@H]1CN(C)Cc1ccncc1	T cruzi growth-1 105 | T cruzi growth-2 100 | T cruzi growth-3 inactive | 3T3 cytotox 36 | 3T3 cytotox 2 65
COc1ccccc1NC(=O)N1CC[C@@H]2[C@H]1c1cc(-c3cccc(F)c3)ccc1N(C)[C@H]2CO	none
OC[C@H]1[C@H](c2ccc(-c3ccccc3)cc2)[C@H]2CN(CCC(F)(F)F)CCCCN21	none
COc1ccccc1-c1ccc2c(c1)O[C@H](CN(C)C(=O)c1cccnc1)[C@H](C)CN([C@H](C)CO)S2(=O)=O	none (no result: T cruzi growth-1)
C[C@@H]1CCCCO[C@@H](CN(C)Cc2ccc(C(F)(F)F)cc2)[C@H](C)CN([C@H](C)CO)C(=O)c2cc(NC(=O)c3ccncc3)ccc2O1	T cruzi growth-1 109 | T cruzi growth-2 103 | T cruzi growth-3 inactive | 3T3 cytotox inactive | 3T3 cytotox 2 103
CCCN1[C@H](C(=O)N(C)C)[C@@H](CO)[C@@H]2Cn3c(ccc(/C=C/c4ccccc4)c3=O)[C@@H]21	none (no result: Pf Dd2 inh)
C[C@H]1CN([C@@H](C)CO)S(=O)(=O)c2ccc(C#Cc3ccccc3)cc2O[C@H]1CN(C)C(=O)Nc1ccccc1	none
C[C@H]1CN([C@@H](C)CO)S(=O)(=O)c2ccc(C#Cc3ccc(F)cc3)cc2O[C@H]1CN(C)C(=O)CN(C)C	none
CCC(=O)N1C[C@H](C)[C@H](OC)CN(C)C(=O)c2ccc(NC(=O)c3cnccn3)cc2OC[C@H]1C	none (no result: C diff HTS)
